In PubChem BioAssay (NCATS):
Unmarked numbers belong to inactive results. Results filed as inconclusive are left out. The list shows a part of the results. Entries that show only a call come without a potency. Active and inactive are the calls of the source. Calls come from the whole dose curve; as a rule, active = well fitted curve in the direction sought with a large enough effect; inconclusive = small, poorly fitted or top-dose-only effect, or another doubt; inactive = no such curve, though single readings can be large; an effect the other way counts as inactive or inconclusive.

Columns and labels:
[1] = target: Tumor susceptibility gene 101 protein (Homo sapiens) (UniProt Q99816); experiment: qHTS Assay for Iinhibitors of HIV-1 Budding by Blocking the Interaction of PTAP/TSG101: Hit Validation (AID 651600); note: potency is the fitted concentration of half-maximal effect; nearly all actives have a fitted effect of over 70% in size
Chain of Tumor susceptibility gene 101 protein (Homo sapiens) (Q99816 whole entry, looked up, the tested form may be a part): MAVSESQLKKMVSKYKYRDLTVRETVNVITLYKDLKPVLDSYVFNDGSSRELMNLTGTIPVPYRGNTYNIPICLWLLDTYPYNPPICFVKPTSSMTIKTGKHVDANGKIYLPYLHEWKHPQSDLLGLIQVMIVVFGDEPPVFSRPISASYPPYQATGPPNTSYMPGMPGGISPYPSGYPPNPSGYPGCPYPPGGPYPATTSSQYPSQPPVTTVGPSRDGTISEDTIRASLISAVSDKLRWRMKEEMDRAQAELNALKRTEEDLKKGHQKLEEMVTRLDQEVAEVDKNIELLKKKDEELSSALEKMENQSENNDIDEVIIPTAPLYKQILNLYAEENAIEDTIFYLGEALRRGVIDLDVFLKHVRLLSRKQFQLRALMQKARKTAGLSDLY
In short: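 Tsg101 binding domain 10 uM + FITC-PTAP peptide 50 nM (final), 10 mM HEPES pH 7.5/0.15 M NaCl/0.01% Tween 20/3 mM EDTA/0.1 mM TCEP; 20 min RT; FP read, FITC filters.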

[2] = target: DNA polymerase iota (Homo sapiens) (UniProt Q9UNA4); experiment: qHTS for Inhibitors of Polymerase Iota: Confirmatory Assay for Cherry-picked Compounds (AID 720496); settings: Pol iota primer extension, TAMRA/BHQ fluorescence; note: potency is the fitted concentration of half-maximal effect
Chain of DNA polymerase iota (Homo sapiens) (Q9UNA4 whole entry, looked up): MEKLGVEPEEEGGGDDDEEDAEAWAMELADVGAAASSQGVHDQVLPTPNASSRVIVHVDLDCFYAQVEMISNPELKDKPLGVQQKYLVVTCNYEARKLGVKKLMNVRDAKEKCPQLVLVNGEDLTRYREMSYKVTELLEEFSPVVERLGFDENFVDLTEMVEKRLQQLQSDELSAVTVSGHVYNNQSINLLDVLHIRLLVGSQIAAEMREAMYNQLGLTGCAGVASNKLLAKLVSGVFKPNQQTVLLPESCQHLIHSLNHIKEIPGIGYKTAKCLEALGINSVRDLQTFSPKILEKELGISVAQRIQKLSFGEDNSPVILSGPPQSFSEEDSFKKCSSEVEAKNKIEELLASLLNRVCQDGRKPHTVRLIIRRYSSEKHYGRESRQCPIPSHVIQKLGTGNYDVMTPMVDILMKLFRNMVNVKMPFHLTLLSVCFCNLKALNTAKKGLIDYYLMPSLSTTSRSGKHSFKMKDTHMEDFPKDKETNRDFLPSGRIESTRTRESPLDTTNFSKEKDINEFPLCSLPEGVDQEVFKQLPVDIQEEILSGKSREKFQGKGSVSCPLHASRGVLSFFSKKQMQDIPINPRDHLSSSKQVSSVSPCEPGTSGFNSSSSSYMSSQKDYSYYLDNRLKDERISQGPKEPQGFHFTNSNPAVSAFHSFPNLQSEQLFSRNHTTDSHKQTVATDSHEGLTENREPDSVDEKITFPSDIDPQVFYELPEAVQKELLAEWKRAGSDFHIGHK
In short: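 Extension of a quenched TAMRA-reporter/BHQ-2-template DNA substrate (50 nM) by 10 nM Pol iota after 15 min compound preincubation. Strand-displacement fluorescence (525/598 nm) was read kinetically at 0 and 10 min. Buffer-only wells served as negative control.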

[3] = target: Flap endonuclease 1 (Homo sapiens) (UniProt P39748); experiment: qHTS Assay for the Inhibitors of FEN1: Confirmatory Assay for Cherry-picked Compounds (AID 720498); settings: FEN1 flap cleavage, TAMRA/BHQ2 fluorogenic DNA substrate; note: potency is the fitted concentration of half-maximal effect; nearly all actives have a fitted effect of over 60% in size
Chain of Flap endonuclease 1 (Homo sapiens) (P39748 whole entry, looked up): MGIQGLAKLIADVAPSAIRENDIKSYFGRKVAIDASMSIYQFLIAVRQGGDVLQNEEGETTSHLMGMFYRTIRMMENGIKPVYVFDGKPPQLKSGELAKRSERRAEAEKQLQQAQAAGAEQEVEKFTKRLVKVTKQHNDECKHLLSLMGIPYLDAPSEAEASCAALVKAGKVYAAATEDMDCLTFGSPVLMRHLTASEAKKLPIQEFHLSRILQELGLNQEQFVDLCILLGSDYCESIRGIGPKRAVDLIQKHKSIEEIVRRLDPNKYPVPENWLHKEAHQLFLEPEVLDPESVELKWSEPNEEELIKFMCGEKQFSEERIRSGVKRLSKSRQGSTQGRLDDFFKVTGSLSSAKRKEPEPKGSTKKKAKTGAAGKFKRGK
In short: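 Human FEN1 (10 nM reagent) was preincubated with compounds for 15 min at room temperature, then 50 nM final double-flap DNA substrate (5'-TAMRA flap, BHQ-2 quencher strand) was added. Fluorescence (ex 525/em 598 nm) was read at 0 and 15 min.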

[4] = target: Rap guanine nucleotide exchange factor 3 (Homo sapiens) (UniProt O95398); experiment: Confirmatory qHTS for agonist of cAMP-regulated guanine nucleotide exchange factor 3 (EPAC1) (AID 1645881);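 note: EPAC1 catalysed release of BODIPY-GDP from Rap1B seen as fluorescence loss; nearly all actives have a fitted effect of over 75% in size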
Chain of Rap guanine nucleotide exchange factor 3 (Homo sapiens) (O95398 whole entry, looked up): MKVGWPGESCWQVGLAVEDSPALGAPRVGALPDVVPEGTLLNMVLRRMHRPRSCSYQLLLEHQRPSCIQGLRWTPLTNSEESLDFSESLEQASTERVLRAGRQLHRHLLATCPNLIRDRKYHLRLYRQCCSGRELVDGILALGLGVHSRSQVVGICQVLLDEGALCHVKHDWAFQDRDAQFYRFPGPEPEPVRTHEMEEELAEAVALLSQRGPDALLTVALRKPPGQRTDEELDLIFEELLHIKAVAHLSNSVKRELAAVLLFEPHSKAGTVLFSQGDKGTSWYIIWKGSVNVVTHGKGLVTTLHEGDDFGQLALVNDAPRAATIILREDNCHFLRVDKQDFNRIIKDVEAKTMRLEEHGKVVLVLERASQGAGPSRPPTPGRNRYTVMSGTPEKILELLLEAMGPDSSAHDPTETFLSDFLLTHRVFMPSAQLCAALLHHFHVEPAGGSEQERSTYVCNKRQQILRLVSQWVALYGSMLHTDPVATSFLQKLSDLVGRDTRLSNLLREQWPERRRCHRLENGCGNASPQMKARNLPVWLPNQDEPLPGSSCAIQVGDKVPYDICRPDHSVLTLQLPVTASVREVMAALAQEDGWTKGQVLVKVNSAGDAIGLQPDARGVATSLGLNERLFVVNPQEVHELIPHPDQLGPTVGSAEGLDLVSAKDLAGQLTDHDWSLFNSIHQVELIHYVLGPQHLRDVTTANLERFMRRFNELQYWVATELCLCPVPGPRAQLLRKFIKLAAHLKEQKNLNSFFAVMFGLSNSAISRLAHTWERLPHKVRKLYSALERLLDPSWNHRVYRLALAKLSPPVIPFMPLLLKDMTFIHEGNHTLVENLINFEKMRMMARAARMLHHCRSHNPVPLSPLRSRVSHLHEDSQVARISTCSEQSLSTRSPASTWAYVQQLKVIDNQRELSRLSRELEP

[5] = target: Rap guanine nucleotide exchange factor 4 (Homo sapiens) (UniProt Q8WZA2); experiment: Confirmatory qHTS for antagonist of cAMP-regulated guanine nucleotide exchange factor 4 (EPAC2) (AID 1645885); note: nearly all actives have a fitted effect of over 25% in size
Chain of Rap guanine nucleotide exchange factor 4 (Homo sapiens) (Q8WZA2 whole entry, looked up): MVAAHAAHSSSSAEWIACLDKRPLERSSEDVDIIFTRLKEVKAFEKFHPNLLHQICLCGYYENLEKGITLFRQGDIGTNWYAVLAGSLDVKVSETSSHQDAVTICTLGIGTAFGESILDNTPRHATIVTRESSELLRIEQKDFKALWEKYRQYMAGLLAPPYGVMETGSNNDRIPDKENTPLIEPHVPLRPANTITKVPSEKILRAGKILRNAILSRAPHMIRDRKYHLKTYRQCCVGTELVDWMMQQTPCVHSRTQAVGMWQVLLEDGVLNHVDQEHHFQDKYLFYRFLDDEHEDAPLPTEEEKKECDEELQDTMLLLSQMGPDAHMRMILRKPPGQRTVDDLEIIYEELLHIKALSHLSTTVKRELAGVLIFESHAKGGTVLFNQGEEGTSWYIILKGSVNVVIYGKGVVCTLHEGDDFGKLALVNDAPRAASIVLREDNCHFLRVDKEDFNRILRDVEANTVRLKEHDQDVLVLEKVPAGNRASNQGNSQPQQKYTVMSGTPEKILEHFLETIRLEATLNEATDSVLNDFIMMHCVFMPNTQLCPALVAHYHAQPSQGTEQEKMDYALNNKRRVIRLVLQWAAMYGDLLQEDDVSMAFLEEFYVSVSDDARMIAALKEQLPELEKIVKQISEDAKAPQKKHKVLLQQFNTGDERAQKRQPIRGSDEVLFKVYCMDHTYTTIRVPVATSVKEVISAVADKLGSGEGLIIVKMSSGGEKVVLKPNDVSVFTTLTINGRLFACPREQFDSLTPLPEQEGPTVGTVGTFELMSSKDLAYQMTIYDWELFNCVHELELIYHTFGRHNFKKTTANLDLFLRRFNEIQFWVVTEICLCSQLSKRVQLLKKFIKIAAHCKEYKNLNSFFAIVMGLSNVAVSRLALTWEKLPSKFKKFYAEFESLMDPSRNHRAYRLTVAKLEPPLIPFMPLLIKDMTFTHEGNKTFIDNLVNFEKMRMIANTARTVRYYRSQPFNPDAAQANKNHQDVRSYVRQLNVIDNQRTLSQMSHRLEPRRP

[6] = target: Rap guanine nucleotide exchange factor 3 (Homo sapiens) (UniProt O95398); experiment: Counterscreen qHTS for antagonist of cAMP-regulated guanine nucleotide exchange factor 3 (EPAC1) (AID 1645888);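 note: fluorescence loss as bound BODIPY-GDP is released from Rap1B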
In short: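 Rap1B–BODIPY-GDP (250 nM) with 50 uM GDP; compounds pin-transferred to 9.74 nM–152 uM final (activator) or from 7.32 nM upwards (inhibitor). Fluorescence Ex/Em 480/540 nm read at 5 and 30 min, then after adding cAMP or buffer, at room temperature.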

[7] = target: Cytochrome P450 3A4 (Homo sapiens) (UniProt P08684); experiment: qHTS Assay for Activators of Cytochrome P450 3A4 (AID 885); note: nearly all actives have a fitted effect of over 65% in size
Chain of Cytochrome P450 3A4 (Homo sapiens) (P08684 whole entry, looked up): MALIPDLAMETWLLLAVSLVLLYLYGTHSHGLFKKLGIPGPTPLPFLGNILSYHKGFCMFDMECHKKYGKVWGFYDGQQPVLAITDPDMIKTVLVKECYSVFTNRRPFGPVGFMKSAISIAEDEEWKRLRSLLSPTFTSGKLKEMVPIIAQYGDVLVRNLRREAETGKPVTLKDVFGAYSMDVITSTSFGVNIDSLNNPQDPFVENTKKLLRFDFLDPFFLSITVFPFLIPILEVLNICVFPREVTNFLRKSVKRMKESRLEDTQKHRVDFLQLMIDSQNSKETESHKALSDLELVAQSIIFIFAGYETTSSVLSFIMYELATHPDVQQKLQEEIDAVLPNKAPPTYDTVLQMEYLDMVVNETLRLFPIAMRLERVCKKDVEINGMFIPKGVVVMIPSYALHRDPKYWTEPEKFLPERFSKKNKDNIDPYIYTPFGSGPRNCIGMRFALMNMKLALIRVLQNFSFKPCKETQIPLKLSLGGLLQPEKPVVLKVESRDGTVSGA
In short: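 Luminescent readout of luciferin formed from 25 uM Luciferin-PPXE (KM level) by 20 nM CYP3A4 in 200 mM KPO4, with 60 min NADPH-driven reaction at room temperature after 10 min compound exposure. Ketoconazole (57 uM) defined 100% inhibition.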

[8] = Confirmation and Secondary Assay for Modulators of Hemoglobin Beta Chain Splicing at IVS2 654 locus (AID 910);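 note: HeLa cells stably carrying EGFP split by mutant beta-globin IVS2-654 intron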
In short: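 HeLa cells stably expressing EGFP interrupted by β-globin IVS2-654 intron, seeded overnight in Opti-MEM/2% FCS, then treated 2 days at 37 °C. Restored splicing read as total peak GFP intensity per well by laser scanning cytometry (488 nm excitation, 500–520 nm emission); 500 nM antisense PNA as control.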

[9] = Confirmation and Secondary Assay for Modulators of Hemoglobin Beta Chain Splicing at IVS2 705 locus (AID 930);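 note: HeLa cells stably expressing the EGFP-705 splicing reporter; GFP fluorescence per well restored by corrected splicing of the IVS2-705 intron in EGFP; series mostly up to about 46 µM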
In short: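 HeLa cells stably carrying EGFP interrupted by mutant beta-globin intron 2 (IVS2-705) treated 2 days at 37C with compound; 500 nM antisense PNA as control. Correct splicing read as total peak GFP intensity per well by laser-scanning cytometry.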

[10] = target: Rap guanine nucleotide exchange factor 4 (Homo sapiens) (UniProt Q8WZA2); experiment: Confirmatory qHTS for agonist of cAMP-regulated guanine nucleotide exchange factor 4 (EPAC2) (AID 1645884);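 note: nucleotide exchange releases bodipy-GDP from Rap1 and this lowers its fluorescence; nearly all actives have a fitted effect of over 65% in size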

In the case of CN(N=Nc1ccc([N+](=O)[O-])cc1)c1ccccc1, the Potency [1] was 13 µM (active).
For COc1ccc(-c2nn(-c3ccccc3)cc2/C=C2/SC(=S)N(CCCC(=O)O)C2=O)c(C)c1, the Potency [2] was 75.2 µM (active) and the Potency [3] was 47.8 µM (active).
For Cc1ccc2c(c1)-c1c(cnn1CC(=O)N1CCN(c3cccc(C(F)(F)F)c3)CC1)CO2, the Potency [4] was “inactive”, the outcome [5] was “inactive [at 12.7 µM]” and the Potency [6] was “inactive”.
With COc1ccc(CNc2ncnc3onc(-c4ccc(F)cc4)c23)cc1 the Potency [4] was “inactive”, the Potency [5] was “inactive” and the Potency [6] was “inactive”.
In the case of Cc1ccc(C)c(CN2C(=O)C(O)(c3c[nH]c4ccccc34)c3ccccc32)c1 (configuration not stated), the Potency [4] was “inactive” and the outcome [5] was “inactive [at 12.7 µM]”.
In the case of O=c1[nH]c(Nc2ccc(F)cc2)cc2ccccc12, the Potency [4] was “inactive”, the Potency [5] was “inactive” and the Potency [6] was “inactive”.
For COc1ccc2c(c1)OCC(Cc1ccc(OC)c(OC)c1)C2=O (configuration not stated), the outcome [7] was “inactive”, the Potency [8] was “inactive” and the Potency [9] was “inactive”. For the same compound, the Potency [4] was “inactive” and the Potency [10] was “inactive”.
For Cc1ccccc1C1(O)c2ccccc2-c2ccccc21, the Potency [4] was “inactive”, the Potency [5] was “inactive” and the Potency [6] was “inactive”.
